Results as given in PubChem BioAssay AID2783 (National Center for Advancing Translational Sciences (NCATS), 2010).
Records with an inconclusive call do not appear. The source made the active and inactive calls. The call rests on the fitted dose curve; in most records, active means well fitted inhibition curve with a large enough effect in the polarisation, with a control signal flat (not every such curve was filed as active); inconclusive means small, poorly fitted or top-dose-only effect, or effect the other way, or a change in a side signal; inactive means no such curve, though single readings can be large or run the other way; the % refers to the polarisation. Where a SMILES comes first, the peptide text is derived from it. Bridges are numbered along the chain shown (N, C = ends). [ ]: non-standard residue; d: D form. The star is where a group is joined. ξ: configuration not given here. ξDab(CH2SO3H) = NC(CCNCS(=O)(=O)O)C(=O)O; Heptanoyl(6-Me) = CC(C)CCCCC(=O)*; Dab = NCC[CH](N)C(=O)O

Target: Menin (Homo sapiens) (UniProt O00255)
Assay: Confirmation of Inhibitors Targeting the Menin-MLL Interaction in MLL Related Leukemias: Competition With Fluorescein Labeled MLL-derived Peptide
Conditions: Fluorescence polarization, fluorescein-MLL peptide displacement from menin; series mostly up to 100 µM

Menin (Homo sapiens), sequence (O00255 whole entry, looked up): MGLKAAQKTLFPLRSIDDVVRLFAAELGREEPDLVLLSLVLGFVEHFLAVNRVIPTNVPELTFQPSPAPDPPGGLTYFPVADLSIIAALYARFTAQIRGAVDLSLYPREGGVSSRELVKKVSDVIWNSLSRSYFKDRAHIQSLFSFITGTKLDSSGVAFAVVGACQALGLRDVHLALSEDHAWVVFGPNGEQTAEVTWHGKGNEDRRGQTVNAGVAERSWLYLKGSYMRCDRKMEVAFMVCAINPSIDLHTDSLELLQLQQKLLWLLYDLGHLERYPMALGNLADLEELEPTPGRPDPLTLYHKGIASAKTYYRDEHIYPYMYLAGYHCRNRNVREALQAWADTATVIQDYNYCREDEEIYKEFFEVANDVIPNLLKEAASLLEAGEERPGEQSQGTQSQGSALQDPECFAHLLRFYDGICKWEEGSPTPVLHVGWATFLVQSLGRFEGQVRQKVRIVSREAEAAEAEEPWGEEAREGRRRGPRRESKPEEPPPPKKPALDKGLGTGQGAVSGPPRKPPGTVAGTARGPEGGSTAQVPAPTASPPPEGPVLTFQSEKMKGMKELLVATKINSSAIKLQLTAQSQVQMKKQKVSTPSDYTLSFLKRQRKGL

outcome, inactive:
CCCNC(=O)c1ccc2c(=O)c(O)c(C)[nH]c2c1, O=C(c1cc2c(=O)n3ccccc3nc2s1)N1CCOCC1, O=C(O)CCC(=O)Nc1ccc(SSc2ccc(NC(=O)CCC(=O)O)cc2)cc1, O=C(NC(=S)Nc1nc(-c2ccc(Br)cc2)cs1)c1cccnc1, CCOC(=O)N1CCN(CCC(=O)c2ccc(Br)cc2)CC1, Cc1cccc(NC(=O)CSc2nc3ccc(NC(=O)CSc4nnnn4-c4ccccc4)cc3s2)c1C, CN(C)CCCNCC(=O)c1c(-c2ccccc2)n(C)c2ccccc12, CC(C)Sc1nc(N2CCOCC2)c2c3c(sc2n1)COC(C)(C)C3, CCc1ccc2c(c1)C(NC(C)=O)C(=O)N2CCN1CCOCC1 (stereo not drawn), Cc1cc2nc(-c3ccc(SCC(=O)Nc4ccc5c(c4)OCCO5)nc3)[nH]c2cc1C, Cc1ccc(NC(=O)CN2C(=O)S/C(=C\c3ccc(C(=O)O)cc3)C2=O)cc1, Cn1ncc2c(N3CCCCC3)nc(NCCCO)nc21, O=C(NC1CCN(c2ncccn2)CC1)c1c(F)cccc1F, COc1ccc(N(C(=O)c2ccncc2)S(=O)(=O)c2ccc(Cl)cc2)cc1, COc1ccccc1/C=C/C(=O)NC(=S)Nc1ccc(S(=O)(=O)N(C)c2ccccc2)cc1, COc1ccc(NC2=C(NCCO)C(=O)c3ccccc3C2=O)cc1, NC(=O)c1ccc(NC(=O)c2cncn2-c2ccccc2)cc1, NC(=O)C1CCN(C2=C(Cl)C(=O)c3ccccc3C2=O)CC1, CN(C)CCc1c[nH]c2ccc(CC3COC(=O)N3)cc12 (stereo not drawn), c1ccc(-c2ccc(-c3csnn3)cc2)cc1, N#CC1=C(N)OC2=C(C(=O)CC(c3ccco3)C2)C1c1ccc(OCc2c(F)cccc2Cl)cc1 (stereo not drawn), COc1ccc(-c2csc(NC(=S)NC(=O)/C=C/c3ccc(C(C)C)cc3)n2)cc1OC, O=C(C1=C(O)C(=O)N(CCN2CCOCC2)C1c1cccc(Br)c1)c1cccs1 (stereo not drawn), CCOC(=O)N1CCN(Cc2nnc(-c3ccccc3C)o2)CC1, COc1ccc(CN2CCN(C(C)C(=O)N(C)Cc3cccc(F)c3)CC2)cc1OC (stereo not drawn), CCCc1nc2c(=O)[nH]c3ccccc3c2o1, CCc1ccccc1NC(=O)COc1cccc(-n2cnnn2)c1, O=C(Nc1cc(Br)ccc1O)c1cc(-c2cccs2)on1, COc1ccc(CC(=O)Nc2ccc(-c3nnc(-c4ccccc4)o3)cc2)cc1, COc1ccc(/C=C(\C#N)C(=O)NCc2ccccc2)cc1, O=[N+]([O-])c1ccc(S(=O)(=O)c2ccccc2)nc1, C/C(=N\NC(=O)c1nnn(-c2nonc2N)c1C)c1ccc(-c2ccccc2)cc1, CCC(C)C1NC(=O)C(CCNCS(=O)(=O)O)NC(=O)C(NC(=O)C(CCNCS(=O)(=O)O)NC(=O)C(NC(=O)C(CCNCS(=O)(=O)O)NC(=O)CCCCC(C)C)C(C)O)CCNC(=O)C(C(C)O)NC(=O)C(CCNCS(=O)(=O)O)NC(=O)C(CCNCS(=O)(=O)O)NC(=O)C(C(C)CC)NC1=O (stereo not drawn) ({Heptanoyl(6-Me)}-[ξDab(CH2SO3H)]T[ξDab(CH2SO3H)][Dab][ξDab(CH2SO3H)]II[ξDab(CH2SO3H)][ξDab(CH2SO3H)]T; lactam 4-C; configuration not given here)
